Where a name gives a salt, the structure may show the parent alone.

The test system of this experiment is Clostridium sporogenes DSM 1664. Put plainly: growth (OD595) fold change vs plate DMSO controls (fold change (ratio)); higher = more growth. The note with it: incubation time: 27 h, anaerobic, 37 °C. The procedure, abridged: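 The measure reported is growth, taken as fold change against the median of DMSO controls on the same plate. Anaerobic mGAM cultures in 96-well plates (27 h, 37 °C) were read at 595 nm, blank-subtracted, corrected for compound background using 20 µM compound solutions in water, and multiplied by a calibration factor of 5 to give OD. Any fold change above 1.5 became NA, and 2 biological replicates were averaged.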
For the compound `CN[C@H](CC(C)C)C(=O)N[C@H]1C(=O)N[C@@H](CC(N)=O)C(=O)N[C@H]2C(=O)N[C@H]3C(=O)N[C@H](C(=O)N[C@H](C(=O)O)c4cc(O)cc(O)c4-c4cc3ccc4O)[C@H](O)c3ccc(c(Cl)c3)Oc3cc2cc(c3O[C@@H]2O[C@H](CO)[C@@H](O)[C@H](O)[C@H]2O[C@H]2C[C@](C)(N)[C@H](O)[C@H](C)O2)Oc2ccc(cc2Cl)[C@H]1O` [Vancomycin hydrochloride] (20 µM), the growth was determined as 0.
With `OC[C@H]1OC(O)[C@H](O)[C@H](O)[C@@H]1O` (stereo partly drawn) [D-allose] (50 µM), the growth amounted to 1.08.
As to `COC1=CC(=O)C[C@@H](C)[C@]12Oc1c(Cl)c(OC)cc(OC)c1C2=O` [Griseofulvin] (20 µM), the growth was found to be 0.993.
For the compound `CN1CCN(CCCN2c3ccccc3Sc3ccc(C(F)(F)F)cc32)CC1` [Trifluoperazine dihydrochloride] (20 µM), the growth was found to be 1.25.
Take `CCCN(CCC)S(=O)(=O)c1ccc(C(=O)O)cc1` [Probenecid] (20 µM): the growth was 1.04.
Consider `C#C[C@]1(O)CC[C@H]2[C@@H]3CCC4=CC(=O)CC[C@@H]4[C@H]3CC[C@@]21C` [Norethindrone] (20 µM), for which the growth was 1.09.
With `NC(=O)c1ncn([C@@H]2O[C@H](CO)[C@@H](O)[C@H]2O)n1` [Ribavirin] (20 µM), the growth was 1.13.
`Cc1c(O)cccc1C(=O)N[C@@H](CSc1ccccc1)[C@H](O)CN1C[C@H]2CCCC[C@H]2C[C@H]1C(=O)NC(C)(C)C` [Nelfinavir mesylate] (20 µM): the growth was 1.07.

The values above are taken from the supplement of paper PMC12494721.
